# Reference: ChEMBL document CHEMBL1157539, “Thousands of chemical starting points for antimalarial lead identification” (Nature, 2010)
# Key:
# Assay type in all cases: functional
# [1] = system: Plasmodium falciparum; assay: GSK_TCMDC: Inhibition of Plasmodium falciparum 3D7 in whole red blood cells, using parasite LDH activity as an index of growth. Test compounds present at 2uM
# [2] = system: Plasmodium falciparum; assay: GSK_TCMDC: Inhibition of Plasmodium falciparum Dd2 in whole red blood cells, using parasite LDH activity as an index of growth. Test compounds present at 2uM
# [3] = system: HepG2; assay: GSK_TCMDC: Percent inhibition of human HepG2 cell line. Test compounds present at 10uM.
SMILES,Inhibition [1],Inhibition [2],Inhibition [3]
COC(=O)c1ccc2nc(-c3ccc(/C=C/C(=O)NCc4ccc(Cl)c(Cl)c4)cc3)[nH]c2c1,81%,3%,13%
Cc1cc(-c2ccc3c(c2)CCN(CCC2CCC(NC(=O)/C=C/c4ccc(F)cc4)CC2)CC3)on1.Cl (configuration not stated),98%,47%,29%
COc1ccc(OC)c2c1CCN(CCN1CCC(C(=O)Nc3ccc(C(=O)Nc4ccc(Cl)cc4)cc3)CC1)C2,100%,100%,25%
C[C@@H](NC(=O)c1nn(-c2ccc(Cl)cc2)c(=O)c2ccccc12)C(C)(C)C,95%,20%,7%
Cl.O=S(=O)(c1ccc(OCc2ccc(Cl)cc2)cc1)c1cc2c(cc1O)CCN(C1CCC1)CC2,99%,63%,11%
Cc1cc2c(cc1C(F)(F)F)N(C(=O)Nc1ccc(OCCN(C)C)c(C(F)(F)F)c1)CC2.Cl,93%,23%,38%
COc1cc(C2NCC3(CCOCC3)c3cc4c(cc32)OCCO4)cc(OC)c1OC.Cl (configuration not stated),95%,2%,24%
COc1cccc(-c2ccc(C(=O)NC3CCN(Cc4ccc(N(C)C)cc4)CC3)s2)c1.O=C(O)C(F)(F)F,81%,20%,8%
FC(F)(F)c1cc(C(F)(F)F)c2cc(CNCCCNc3nc4ccccc4[nH]3)[nH]c2c1,100%,99%,99%
CCCCNc1c(CC)c(C)c(C#N)c2nc3ccccc3n12,100%,100%,3%
CCOc1ccccc1C(=O)Nc1cccc(-c2nc3ncccn3c2C)c1,92%,88%,0%
Cn1cnc2nc(NCCc3ccccc3)nc(NCc3cccc4ccccc34)c21,95%,98%,16%
N#Cc1ccc(NC(=O)N2CCCN(CCCCCNC(=O)/C=C/c3ccc(Cl)c(Cl)c3)CC2)cc1,100%,4%,32%
Cl.N=c1n(CCN2CCCC2)c2ccccc2n1CC(O)c1ccc(Cl)c(Cl)c1 (configuration not stated),100%,6%,36%
CN(C)CCOc1ccc(-c2cc(-c3ccncc3)c(-c3ccc(Cl)c(O)c3)o2)cc1.Cl,99%,93%,0%
Cc1c(Cl)ccc2sc(N3CCN(C(=O)c4ccc([N+](=O)[O-])o4)CC3)nc12,96%,93%,0%
COc1cccc(C2CCN(CCCCNC(=O)c3ccc(NC(=O)c4ccc(Cl)cc4)cc3)CC2)c1,99%,40%,18%
COc1ccc(CNc2nccc3ccc(-c4ccc(N)nc4)cc23)cc1.O=C(O)C(F)(F)F,93%,49%,7%
CC(=O)Nc1cccc(-c2cn(-c3ccc(OCc4cccc(F)c4)c(Cl)c3)c3ncncc23)c1,100%,66%,7%
COc1ccc(-c2nonc2NC(=O)c2ccc(OC(C)C)cc2)cc1OC,100%,99%,11%
O=C(NCc1ccc(F)cc1)Nc1ccc(-c2cccc(-c3nc4cc(C(F)(F)F)ccc4[nH]3)c2)cc1,100%,92%,41%
COc1cccc(C(=O)Nc2ccc(Nc3nc(C)cc(N(C)C)n3)cc2)c1OC,90%,9%,0%
Cl.Cn1ncc2c3c(CCN4CCC(NCc5cc6c(cn5)OCC6)CC4)c(Cl)cnc3ccc21,94%,0%,4%
O=C(O)c1ccc(-c2c[nH]c3ncc(-c4ccc(Cl)cc4)cc23)cc1,97%,99%,39%
Cc1nn(-c2ccccc2)c2c1C(c1ccc(C(C)C)cc1)N1C(=N2)N(Cc2ccccc2)c2ccccc21 (configuration not stated),95%,37%,7%
O=C(O)C(F)(F)F.Oc1ccc(CN2CCC(NCc3cccc(C(F)(F)F)c3)CC2)cc1,100%,64%,10%
Cc1cc(-c2ccc3occ(CCN)c3c2)cnc1N,92%,56%,0%
Cc1ccc(O)cc1C[C@@H]1C(=O)CC[C@@]2(C)[C@H]1CC[C@]2(C)O,96%,0%,4%
O=C(Nc1ccc(C(=O)OCC2CCCCC2)cc1)N[C@@H](Cc1ccc(O)cc1)C(=O)NC1CCN(Cc2ccc(O)cc2)C1.O=C(O)C(F)(F)F (some centres not stated),91%,0%,6%
